Test results from ChEMBL document CHEMBL3988442, “University of Dundee, Small-Polar-MMV Screening Library” (2021).
Hit rate of the full screen: of about 48,000 compounds, about 13,000 (27%) showed an effect of 50% or more. This is one part of the list.

What follows are compounds tested on Wolbachia pipientis (assay: Anti-Wolbachia Cell-Based Screen). Conditions: 5 µM.
Assay type: functional
Parameters: scale not given: in the data most compounds retested in dose-response had high values
For `CN(C)CCNC(=O)c1cnc2c(c1)nc(-c1ccccc1Cl)n2C`, the “Percent Effect” value was -9.554%.
In the case of `CNC(=O)c1cn[nH]c1C1CCCN1C(=O)c1ccccn1` (configuration not stated), the “Percent Effect” value is reported as 122.3%.
For `Cc1noc([C@]23COC[C@H]2CN(C(=O)COC2CCCC2)C3)n1`, the “Percent Effect” value was 97.21%.
In the case of `CCC(CNC(=O)c1ccco1)N1CCc2ccccc2C1` (configuration not stated), the “Percent Effect” value is reported as 8.519%.
For `NC(=O)c1csc(N2CCCC(c3nc4ccccc4[nH]3)C2)n1` (configuration not stated), the “Percent Effect” value was 1.485%.
In the case of `O=C(CCc1ccccn1)N1CCCC(n2cncn2)C1` (configuration not stated), the “Percent Effect” value is reported as 108%.
In the case of `NCCO[C@H]1C[C@@H](O)C12CCN(C(=O)COc1cccc(Cl)c1)CC2`, the “Percent Effect” value is reported as -10.97%.
With `Cc1ccoc1C(=O)N1C[C@@H](N2CCN(C)CC2)[C@H]2OCCC[C@H]21.O=C(O)C(F)(F)F.O=C(O)C(F)(F)F` the “Percent Effect” value was -7.066%.
With `c1csc(CCNc2nc(-c3ccncc3)nc3c2CCNCC3)c1` the “Percent Effect” value was -1.817%.
For `Br.Cc1cc(C)c(N(CC(O)CNCc2ccccc2)S(C)(=O)=O)c(C)c1` (configuration not stated), the “Percent Effect” value was 104.6%.
With `Cc1nc2c(c(NC(C)C)n1)CCN(Cc1cccnc1)CC2.O=C(O)C(F)(F)F.O=C(O)C(F)(F)F` the “Percent Effect” value was -13.98%.
With `CCN1CCC(CNCc2cc(C)ccc2OC)C1` (configuration not stated) the “Percent Effect” value was 23.09%.
With `CCOCCS(=O)(=O)Cc1ccn(-c2cccc(F)c2)n1` the “Percent Effect” value was -15%.
For `CCOc1cccc(C(=O)Nc2ccncc2)c1`, the “Percent Effect” value was 88.42%.
`CC(C)CC(C#N)NC(=O)COC1CCCCC1` (configuration not stated) was tested, and the “Percent Effect” value was -4.996%.
For `Cc1nccn1-c1ccc(NC(=O)C2CCCN2Cc2ccoc2)cc1` (configuration not stated), the “Percent Effect” value was 9.601%.
With `CN1CC(C(=O)NCc2ccc(Br)cc2F)CC1=O` (configuration not stated) the “Percent Effect” value was 97.3%.
For `Cc1cc(CN2CCC(CNC(=O)c3nccc4ccccc34)C2)[nH]n1` (configuration not stated), the “Percent Effect” value was 5.129%.
`O=C(Cn1nc2ccccc2n1)N1CCCC(O)(CO)C1` (configuration not stated) was tested, and the “Percent Effect” value was -10.36%.
For `Cc1ccccc1OCCC(=O)N1CCc2nc(C)n(C)c(=O)c2CC1`, the “Percent Effect” value was 7.029%.
In the case of `CC(C)Nc1nc(O)cc(C(C)n2ncc3ccccc3c2=O)n1` (configuration not stated), the “Percent Effect” value is reported as 144.2%.
`CCCC(=O)N1CCCN(C(=O)Nc2ccc(C)s2)CC1` was tested, and the “Percent Effect” value was 4.138%.
For `COCC(=O)Nc1ccc(Sc2nncn2C)c(Cl)c1`, the “Percent Effect” value was 2.363%.
In the case of `CCOCc1nn(CC2CC2)c2c1CN(Cc1cccs1)CC2.O=C(O)C(F)(F)F.O=C(O)C(F)(F)F`, the “Percent Effect” value is reported as 105%.
With `CN(Cc1csc(-c2cccs2)n1)CC(O)CO` (configuration not stated) the “Percent Effect” value was 2.949%.
With `O=C1CC2(CCN(C(=O)c3ccccn3)CC2)Oc2c(Br)cc(Br)cc21` the “Percent Effect” value was 106.1%.
With `Cn1cccc1C(O)CNS(=O)(=O)c1ccccc1F` (configuration not stated) the “Percent Effect” value was -11.88%.
With `CCNC(=O)CC1CC2(CCN(C(C)=O)CC2)c2cc(F)ccc21` (configuration not stated) the “Percent Effect” value was -4.484%.
For `Cc1nc(-c2ccccc2)sc1C(=O)NCCNc1ncccn1`, the “Percent Effect” value was 2.127%.
With `CC1CCN(S(=O)(=O)N2CCCC(c3cccc(C(=O)O)c3)C2)CC1` (configuration not stated) the “Percent Effect” value was -0.2169%.
For `Cc1nn(C)c(Oc2ccc(Cl)cc2)c1CN1CCC(CN)C1` (configuration not stated), the “Percent Effect” value was -7.014%.
With `Cl.Cn1cc(C(=O)NCc2cncc3c2CCN(S(C)(=O)=O)C3)cn1` the “Percent Effect” value was 98.76%.
For `CC(C)[C@@H]1CN(S(=O)(=O)c2cccc(C(=O)O)c2)C[C@H]1N(C)C`, the “Percent Effect” value was 0.7097%.
For `COCC1CC2(CCN(C(=O)c3ccc(OC)c(Cl)c3)CC2)CO1` (configuration not stated), the “Percent Effect” value was 1.634%.
With `CCOCC(=O)Nc1cc(-n2nnnc2C2CC2)ccc1F` the “Percent Effect” value was -4.453%.
For `CS(=O)(=O)Cc1ccccc1NCc1cc(Cl)ccc1Cl`, the “Percent Effect” value was 3.453%.
With `CCC(CO)N(Cc1cccs1)C(=O)Cc1ccc(O)cc1` (configuration not stated) the “Percent Effect” value was 12.13%.
For `CCN(CCn1cccn1)Cc1nc(-c2ccc(C)o2)oc1C`, the “Percent Effect” value was 17.65%.
In the case of `O=C(c1cc(F)ccc1F)C1CCN(C(=O)c2ccc(=O)[nH]n2)CC1`, the “Percent Effect” value is reported as 6.401%.
In the case of `CN(C)CC1CSCCCN1C(=O)c1ccc(=O)[nH]c1` (configuration not stated), the “Percent Effect” value is reported as 13.95%.
With `Cc1cc(N2CCOC(C)(C(=O)N(C)C)C2)ncn1` (configuration not stated) the “Percent Effect” value was 147.4%.
`Cc1cccc(CN2CCOC(C)(C(=O)N3CCOCC3)C2)n1` (configuration not stated) was tested, and the “Percent Effect” value was 111.3%.
For `CC(Oc1ccccc1C(F)(F)F)C(=O)NCC(=O)N1CCCC1` (configuration not stated), the “Percent Effect” value was -9.214%.
In the case of `Cc1ncc(CN(C)CCO)c2cc(C(=O)c3ccc(Br)cc3)oc12.Cl`, the “Percent Effect” value is reported as 142.2%.
In the case of `O=C(Cc1ccccc1O)NC1CCCN(c2ccccc2F)C1=O` (configuration not stated), the “Percent Effect” value is reported as 90.3%.
With `COc1ccccc1Oc1ncccc1CNC(=O)[C@@H](N)CCO` the “Percent Effect” value was -18.01%.
`Cn1cc(-c2cnc(-c3ccnn3C)nc2)cc1C(=O)NC1CC1` was tested, and the “Percent Effect” value was 95.89%.
`O=C(CCC1CCCC1)NCc1nnc2ccccn12` was tested, and the “Percent Effect” value was 1.32%.
`Cc1sc(Br)cc1S(=O)(=O)NCc1ccccn1` was tested, and the “Percent Effect” value was -26.2%.
In the case of `CCSc1cncc(NCc2ccc(N3CCNC(=O)C3)cc2)n1`, the “Percent Effect” value is reported as -9.871%.
In the case of `COCC1c2c(cnn2CC2CC2)CCN1Cc1ccc(OC)cc1` (configuration not stated), the “Percent Effect” value is reported as -7.562%.
For `Cc1nc2cc(O)nn2c(C)c1CCC(=O)NCCCC(C)C`, the “Percent Effect” value was 90.92%.
`O=S(=O)(CC1CCOCC1)NCc1ncc(-c2ccccc2)o1` was tested, and the “Percent Effect” value was -9.674%.
For `CN(C)C(=O)[C@H]1CO[C@H]2CCN(c3ncc(F)cn3)C[C@H]2C1.O=C(O)C(F)(F)F`, the “Percent Effect” value was 120.2%.
For `CCc1cnc(CCNC(=O)N2CCCC(c3ncc[nH]3)C2)s1` (configuration not stated), the “Percent Effect” value was -8.688%.
With `CCNc1ncc(C(=O)NCc2csc(-c3ncccn3)n2)cn1` the “Percent Effect” value was -30.13%.
With `N[C@H]1CCCN(C(=O)c2cnc(COc3ccccc3)nc2O)C1` the “Percent Effect” value was -11.28%.
For `CC(C)c1noc(C(C)N2CCN(Cc3noc(C4CC4)n3)CC2)n1` (configuration not stated), the “Percent Effect” value was 18.72%.
In the case of `COc1ccc(-c2nccn2CC(O)CN2CCCC2)c(F)c1` (configuration not stated), the “Percent Effect” value is reported as 5.429%.
`Cc1nc2ccccc2nc1CN1CCCC1Cn1cccn1` (configuration not stated) was tested, and the “Percent Effect” value was 15.41%.
`CN(Cc1ccccn1)C(=O)Nc1cc(C(F)(F)F)c[nH]c1=O` was tested, and the “Percent Effect” value was 11.49%.
`CCOCC1CN(Cc2ccoc2)Cc2cn(CC3CC3)nc21` (configuration not stated) was tested, and the “Percent Effect” value was 25.6%.
For `CCCc1cc(=O)n(CC(=O)NCCOC)c(-n2nc(C)cc2C)n1`, the “Percent Effect” value was 110%.
With `COc1ccc(-n2ccnc2-c2cnc(C(C)C)nc2)cc1C(=O)O` the “Percent Effect” value was -1.473%.
In the case of `CN(C)C(=O)N1CCCC2(CCN(Cc3ccc(Cl)c(F)c3)C2)C1` (configuration not stated), the “Percent Effect” value is reported as 2.484%.
`CCNC(=O)N(C)C(c1cccc(F)c1)c1ccccn1` (configuration not stated) was tested, and the “Percent Effect” value was 4.567%.
`CCS(=O)(=O)NCC1Cn2nnc(-c3cccc(C)c3)c2CO1` (configuration not stated) was tested, and the “Percent Effect” value was -10.41%.
